From PubChem BioAssay (NCI)
Compounds without any hit were thinned out: in the full panel of roughly 83,000, 20% have a hit.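 Results are percent growth after 48 hours of single-concentration exposure. 100 means growth as in untreated cells, lower positive values show inhibition; negative values down to -100 show cell death.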 Unmarked numbers belong to inactive results. The source made the active and inactive calls. How the source made its calls: active means growth percent below 10; inactive means the rest.

Legend:
Assay in all cases: NCI-60 one-dose screen, 48 h (100 = growth as untreated, 0 = no growth, -100 = all killed)
Conditions in all cases: 10 µM unless noted
[1] = tested on: SR leukemia
[2] = tested on: RPMI-8226 leukemia
[3] = tested on: OVCAR-8 ovarian
[4] = tested on: OVCAR-5 ovarian
[5] = tested on: OVCAR-4 ovarian
[6] = tested on: SK-OV-3 ovarian
[7] = tested on: IGROV1 ovarian
[8] = tested on: OVCAR-3 ovarian
[9] = tested on: HS 578T breast
[10] = tested on: NCI/ADR-RES ovarian
[11] = tested on: T-47D breast
[12] = tested on: BT-549 breast
[13] = tested on: MDA-MB-435 melanoma
[14] = tested on: SW-620 colon
[15] = tested on: MCF7 breast
[16] = tested on: HCT-116 colon
[17] = tested on: HCC-2998 colon
[18] = tested on: KM12 colon

| SMILES | growth [1] | growth [2] | growth [3] | growth [4] | growth [5] | growth [6] [%] | growth [7] | growth [8] | growth [9] | growth [10] | growth [11] | growth [12] | growth [13] | growth [14] | growth [15] | growth [16] | growth [17] | growth [18] |
| --- | --- | --- | --- | --- | --- | --- | --- | --- | --- | --- | --- | --- | --- | --- | --- | --- | --- | --- |
| COc1cc(C2Cc3ncccc3-c3[nH]c(=O)c4cccnc4c32)cc(OC)c1OC (stereo not drawn) | 11.8% | 37.6% | 17.3% | 52.2% | 58% | 15.3 | 48.6% | -11.3% (active) | 41.9% | 31.1% | 45.6% | 40.6% | -50.3% (active) | 26.7% | 16% | 13.8% | 25.1% | 23% |
| COc1ccc(/C=C/C(=O)c2cc3c(N)c(C(=O)Nc4ccccc4C)sc3nc2C)cc1 | 15.2% | -7.33% (active) | 6.22% (active) | 36.6% | 54% | 21.2 | 30.6% | 1.23% (active) | 10.4% | 7.7% (active) | 39.9% | 29.7% | -39.6% (active) | 14.9% | 9.36% (active) | 14.7% | 15.4% | 10.6% |
| C#CC#CC#CC#CC#CC#CC#CC#CC[C@H]1OC[C@H](COC(=O)O[C@@H](C(=O)O[C@H]2C[C@@]3(O)[C@@H](OC(=O)c4ccccc4)[C@@H]4[C@]5(OC(C)=O)CO[C@@H]5C[C@H](O)[C@@]4(C)C(=O)[C@H](OC(C)=O)C(=C2C)C3(C)C)[C@@H](NC(=O)c2ccccc2)c2ccccc2)O1 | 25.8% | 16% | 52.7% | 38.4% | 60.7% | 66.2 | 48.1% | 15.7% | 43.7% | 106% | 40.6% | 53.2% | -57.8% (active) | 38% | 24.4% | 15.5% | 38.2% | 18% |
| COc1ccc(-c2ccc(=O)oc2C#Cc2cc(OC)c(OC)c(OC)c2)cc1O | 7.05% (active) | 15.3% | 20% | 46.2% | 58.6% | 30.7 | 28.9% | -67.2% (active) | -8.91% (active) | 16.4% | 38.8% | -16.9% (active) | -78% (active) | -30.3% (active) | 3.79% (active) | -30.4% (active) | 221% | 3.09% (active) |
| O=C(CBr)CN1C(=O)c2ccccc2C1=O | 98.9% | 112% | 103% | 97.4% | 103% | 99.7 | 103% | 102% | 105% | 105% | 93.9% | 111% | 103% | 109% | 97.7% | 102% | 98.8% | 97.6% |
| O=C(Nc1nc(C(=O)N2CCN(C(c3ccccc3)c3ccccc3)CC2)cs1)c1ccc(NC2CCCCC2)c([N+](=O)[O-])c1 | 90.2% | 64.2% | 80.4% | 89.2% | 68.9% | 89.8 | 79.6% | 92.2% | 90.2% | 77% | 60% | 82.5% | 91% | 91.4% | 81.3% | 82.6% | 72.7% | 91.4% |
| O=c1[nH]c(-c2ccc(Cl)cc2)cn1-c1ccc(-n2cc(-c3ccc(Cl)cc3)[nH]c2=O)cc1 | 98% | 123% | 92% | 104% | 98.5% | 97.5 | 102% | 109% | 102% | 108% | 89.1% | 110% | 98.8% | 102% | 99.8% | 101% | 106% | 106% |
| COc1ccccc1NC(=O)c1ccc(/C=C/C(=O)c2nccn2C)cc1 | -18.2% (active) | -35% (active) | 4.61% (active) | -80.9% (active) | -34.8% (active) | 15.8 | -56.5% (active) | -90.9% (active) | 35.5% | 5.75% (active) | -15.8% (active) | -63.5% (active) | -75.7% (active) | -77.7% (active) | -45.6% (active) | -84.9% (active) | -85.9% (active) | -73.9% (active) |
| CCN(CC)S(=O)(=O)c1ccc(S(=O)(=O)N2CCC[C@@H](C(=O)N3CCN(C(=O)OC(C)(C)C)CC3)C2)cc1 | 31.7% | 53.7% | 63.3% | 102% | 26.1% | 90.5 | 86.1% | 73.5% | 87.2% | 62% | 44.5% | 61.5% | 60.6% | 80.4% | 49.3% | 54.1% | 89.6% | 76.9% |
| COc1ccc2cc(-c3cnc4nonc4n3)ccc2c1 | 9.96% (active) | 0.566% (active) | 23.9% | 76% | 50% | 71 | 60.3% | 11.1% | 13.9% | -4.57% (active) | 15.5% | 56.3% | -14.9% (active) | 26.9% | 15.7% | 18.3% | 59.3% | 23.1% |
| CCNCc1ccc(O)c2ncccc12 | 19% | 24.2% | 23% | 64.7% | 17.8% | 27.9 | 46% | 37.7% | 39.9% | 27.3% | 27.3% | 40.8% | 16.6% | 33.1% | 17.3% | 21.6% | 45.9% | 29.2% |
| C#CCOc1ccc2ncnc(Nc3cccc(NC(=O)CCl)c3)c2c1 | 30.3% | 64.2% | 54.6% | 104% | 82.7% | 113 | -37.7% (active) | 51.3% | 90.5% | 90.8% | 85.2% | 68.6% | 81.7% | 33.5% | 41.9% | 22.9% | 99.4% | 71% |
| Nc1c(C(=O)Nc2cccc3ncccc23)sc2nc3c(cc12)C(=O)CCC3 | 41.4% | 59.6% | 78.9% | 69.8% | 71.1% | 21.3 | 59% | 37.4% | 5.47% (active) | 72.8% | 49.3% | 55.2% | -18.2% (active) | 39.1% | 25.2% | 44.1% | 75.8% | 46.5% |
| O=c1[nH]cnc2c1C(c1ccc(Br)cc1)c1sc3c(F)cccc3c1O2 (stereo not drawn) | 54.7% | 60.4% | 95.3% | 90.7% | 94.9% | 117 | 84.4% | 107% | 85.2% | 100% | 83.9% | 99.1% | 100% | 90.6% | 77.3% | 98.9% | 111% | 88.8% |
| CCOC(=O)c1cn2ncnc(Oc3ccc(NC(=O)NC4CC4)c(F)c3)c2c1C | 84.6% | 84.6% | 99.7% | 103% | 69.7% | 111 | 99.3% | 113% | 103% | 99.3% | 93.8% | 103% | 95.9% | 96.2% | 92.6% | 76.9% | 110% | 101% |
| Cn1cc(-c2csc(-c3cn(C)c4ccc(Br)cc34)n2)c2cnccc21 | -29.6% (active) | -37.3% (active) | -49.4% (active) | -67.3% (active) | -50.9% (active) | 96.5 | -91.5% (active) | -92.9% (active) | -40% (active) | -69.5% (active) | -47.3% (active) | 86.2% | -87.6% (active) | -70% (active) | -74.7% (active) | -89.8% (active) | -84.3% (active) | -87.4% (active) |
